Screens: PubChem, The Scripps Research Institute Molecular Screening Center
Shown are actives, neighbours in structure and some others; about 4.1% of the full set was active somewhere.
ssDAF-12 act: activators of S. stercoralis DAF-12 nuclear receptor. HEK293 ssDAF-12/GRIP1 lit1-tk-luc reporter, luminescence; % of 3 µM dafachronic acid response. activation, % at 6.8 µM. actives 1% (n = 370,000). AID 652126;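 active means activation above the mean over all tested compounds plus 3 SD, cut at about 0.9% in these data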;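 further: 0% = DMSO-only wells and 100% = 3 µM delta7-dafachronic acid wells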
hcDAF12 agonist: H. contortus DAF-12 activation, primary screen | actives 1.4% (n = 370,000) | HEK293 hcDAF-12 lit1-tk-luc reporter, luminescence; 0% DMSO, 100% Δ7-dafachronic acid | AID 652067 | activation, % at 6.8 µM;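 active means activation above the mean of all tested compounds plus 3 SD, cut at about 5.5% in these data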;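 further: 100% = response to 3 µM Δ7-dafachronic acid high control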
hgDAF-12 ag: activates the H. glycines DAF-12 receptor ligand-binding domain; actives 1.8% (n = 370,000); activation, % at 6.8 µM; HEK293 GAL4-hgDAF12 UAS-luciferase reporter, agonist luminescence; normalized to butyrate control;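 active means activation above a cutoff set at the mean of all screened compounds plus 3 SD, cut at about 10% in these data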;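 further: 0% = DMSO wells and 100% = sodium butyrate wells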
DAX1 inh-1: inhibitors of DAX1 repression of SF-1 activated StAR promoter. HEK293T StAR-luciferase reporter, SF-1/DAX-1 repression relief. inhibition, % at 6.8 µM. actives 1.1% (n = 370,000). AID 652010;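 active means inhibition above the mean over all tested compounds plus 3 SD, cut at about 3.6% in these data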;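 further: 0% = DAX-1 cells with DMSO and 100% = cells lacking DAX-1 with DMSO; higher inhibition means more luminescence from relief of DAX-1 repression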
DAX1 inh-2: NR0B1 (DAX1) inhibition. P51843. HEK293 Gal4-DAX1 luciferase reporter, luminescence. inhibition, % at 6.75 µM. actives 0.99% (n = 340,000). AID 504766;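 active means inhibition above the mean over all tested compounds plus 3 SD, cut at about 4.2% in these data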;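 further: 0% = DAX1-transfected cells with DMSO and 100% = empty-vector control cells with DMSO; inhibition shows as a rise in luminescence from relieved DAX1 repression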
DAX1 inh confirm: confirmation of human DAX1 (NR0B1) inhibitors; shares compounds with DAX1 inh-1; inhibition, % at 6.8 µM; actives 87% (n = 2,400); AID 652134; HEK293T StAR-promoter luciferase reporter, SF-1/DAX-1 repression;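 active means inhibition above the average of every tested compound plus 3 SD, cut at about 3.8% in these data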;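 further: 0% = DAX-1 cells with DMSO and 100% = no DAX-1 control cells with DMSO; active compounds raise luminescence by relieving repression of the StAR reporter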
Target sequence (P51843 whole entry, looked up): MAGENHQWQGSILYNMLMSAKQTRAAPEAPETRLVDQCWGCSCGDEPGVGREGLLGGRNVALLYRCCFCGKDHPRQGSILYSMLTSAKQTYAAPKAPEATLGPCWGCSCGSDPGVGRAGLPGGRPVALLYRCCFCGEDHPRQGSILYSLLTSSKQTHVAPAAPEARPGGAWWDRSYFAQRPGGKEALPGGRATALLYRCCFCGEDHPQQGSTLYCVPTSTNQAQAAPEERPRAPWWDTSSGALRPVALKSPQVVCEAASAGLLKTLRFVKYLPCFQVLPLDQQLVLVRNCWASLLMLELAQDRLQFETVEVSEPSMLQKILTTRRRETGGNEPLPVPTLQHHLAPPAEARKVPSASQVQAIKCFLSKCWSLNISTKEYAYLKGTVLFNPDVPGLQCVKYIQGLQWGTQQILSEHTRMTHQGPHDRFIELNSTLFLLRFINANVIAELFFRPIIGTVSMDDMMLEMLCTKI
SF1 mutant ctr: counter-screen for DAX1 inhibitors: nonselective inhibitors with SF-1 AF2 mutant; shares compounds with DAX1 inh-1; HEK293 StAR-luciferase, luminescence; inhibition, % at 6.8 µM; actives 78% (n = 2,400); AID 652136;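 active means inhibition above the mean of all tested compounds plus 3 SD, cut at about 3% in these data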;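 further: 0% = DAX-1 transfected cells with DMSO and 100% = cells without DAX-1 with DMSO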
* marks the source's active call; other numbers are inactive results; . = not tested or not shown.

SMILES	ssDAF-12 act	hcDAF12 agonist	hgDAF-12 ag	DAX1 inh-1	DAX1 inh-2	DAX1 inh confirm	SF1 mutant ctr
O=C(/C=C/c1ccc(F)cc1)NC(=S)Nc1ccccc1O	-1	-1	3	0	0	.	.
Nc1c(C(=O)N/N=C/c2cccnc2)oc2nc(-c3ccccc3)cc(-c3ccco3)c12	0	3	3	0	.	.	.
Cc1ccc(OCc2cc(C(=O)N3CCN(c4ccccc4)CC3)no2)cc1C	0	4	13*	5.8*	4	11*	6.5*
CC(=O)N(C)c1ccc(N=Nc2ccc3ncccc3c2)cc1	1	5.7*	12*	5.5*	1	10*	3.7*
Cc1ccccc1CNC(=S)OC1CCC12CCC(c1ccccc1)CC2 (centres undefined)	-1	1	-2	0	.	.	.
COC(=O)[C@H](C(C)C)N(CCCc1cn(Cc2ccccc2)nn1)S(=O)(=O)c1ccccc1Br	-2	-4	-5	-3	.	.	.
O=C(Nc1ccc(N2CCCC2)cc1)c1ccccc1F	0	5	13*	4.5*	0	7.1*	3.5*
C/C(=N\Nc1ccc(C(=O)O)cc1)c1ccc(-n2ccnc2)cc1	-1	3	12*	6.8*	-1	8.3*	5.3*
C=CCN1[C@@H](C)COc2cccc(F)c2S1(=O)=O	-1	-3	2	-1	.	.	.
Cn1cccc1C(=O)N1CCN(S(=O)(=O)c2ccccc2F)CC1	-2	-2	1	-1	.	.	.
COc1ccc(C(=O)Nc2cc3c(cc2Cl)OCCCO3)cc1	0	3	10	2	3	.	.
CCC(=O)Nc1sc(C(=O)Nc2ccccc2F)c(C)c1C(=O)OC	0	4	13*	5.9*	0	13*	6.3*
CN1OC[C@@H]2CN[C@H](c3ccc(-c4ccc(C#N)cc4)cc3)C[C@@H]21	1	3	12*	5.4*	3	14*	8.1*
O=C(Nc1nnc(C2CC2)s1)c1cncc(Br)c1	-1	1	7	4.8*	1	5.9*	3.9*
O=C(Cc1ccccc1)NCC1COc2ccccc2O1 (centres undefined)	-1	1	-1	0	1	.	.
Cc1ccc(C)n1-c1nccc(-c2cccs2)n1	0	5	1	0	2	.	.
O=C(Nc1ccc2c(c1)OCO2)c1cc(C2CC2)on1	0	4	9	7.0*	3	13*	7.8*
COc1cc(/C=C/C(=O)c2ccccc2)cc(OC)c1OC	-2	-2	-3	.	.	.	.
CCOc1ccc(S(=O)(=O)Nc2ccc(C(=O)NCC3(N4CCCCC4)CCCCC3)cc2)cc1	-1	1	1	8.7*	2	8.3*	4.9*
c1ccc(OCCSc2nnnn2C2CCCCC2)cc1	0	5	13*	4.5*	2	11*	8.3*
COc1ccc(-c2cc(C(=O)O)c3ccccc3n2)c(OC)c1	-1	0	-1	1	-1	.	.
CC(=O)Nc1ccccc1	-1	0	0	0	1	.	.
C/C(=N\NC(=O)c1ccco1)c1ccc(NC(=O)c2cccs2)cc1	0	2	11*	4.7*	1	-1	-1
CCOC(=O)c1ccc(NC(=O)N2CCCCCC2)cc1	0	3	8	5.0*	0	14*	8.0*
CC(=O)N1CCCN(C(=O)CN2C(=O)CC(C)(C)S(=O)(=O)c3ccccc32)CC1	0	-1	-4	1	.	.	.
SMILES	ssDAF-12 act	hcDAF12 agonist	hgDAF-12 ag	DAX1 inh-1	DAX1 inh-2	DAX1 inh confirm	SF1 mutant ctr
COC(=O)[C@]12C[C@H](CC(=O)N3CCSCC3)C(=O)N(Cc3ccccc3)C1=C[C@H](COCc1ccccc1)O[C@@H]2C	-2	0	2	-1	.	.	.
O=C(COc1nncc2ccccc12)Nc1c(F)c(F)c(F)c(F)c1F	-2	-2	-1	-1	0	.	.
CCOC(=O)N1CCN(C(=O)C[C@H]2C[C@@]3(C(=O)OC)C(=C[C@H](C(C)(C)C)O[C@@H]3C)N(CCC3=CCCCC3)C2=O)CC1	-1	-1	0	0	.	.	.
Cc1cc(C)n2nc(C(=O)Nc3ccc4c(c3)OCCO4)nc2n1	-1	2	8	6.0*	0	5.6*	3
Cc1ccccc1NC(=O)NC1(C(=O)N2CCOCC2)CCCCC1	-1	0	-2	0	0	.	.
O=C(Nc1ccc(Cl)cc1)N1CCC(c2ccccc2)C1 (centres undefined)	1	3	12*	5.6*	6.8*	12*	6.6*
CCOc1ccc(NC(=O)c2ccco2)cc1S(=O)(=O)N1CCCC1	0	0	-1	5.1*	0	3	1
CC(C)(C)c1ccc(C(=O)/C=C2\NC(=O)CS2)cc1	0	6.1*	12*	5.2*	-1	18*	9.2*
O=C1c2ccccc2C(=O)N1CCOc1ccccc1Cl	0	2	10	8.0*	1	3.8*	4.3*
COc1ccc(-c2oc3cc(O)c(OC)c(O)c3c(=O)c2OC)cc1O	1	2	-3	7.9*	-1	16*	-9
Cc1cc(Br)ccc1OCCCN1CCC(C(O)(c2ccccc2)c2ccccc2)CC1	-1	0	2	1	.	.	.
OC(c1ccccc1)(c1ccccc1)C1CCN(CCCOc2ccc(-c3ccc(F)cc3F)cc2)CC1	-1	-1	-1	0	.	.	.
C=CCC12C=C(OC)C(=O)C(C1=O)C(c1ccc(OC)cc1)C2C (centres undefined)	-1	1	3	0	.	.	.
CC1CC(=O)C2=C(C1)Nc1ccccc1N=C2 (centres undefined)	-1	-2	5	0	0	.	.
O=C1C(=O)N(Cc2ccc(-c3ccc(F)nc3)cc2)c2ccc(OC(F)(F)F)cc21	-1	1	-10	.	.	.	.
O=C(NCc1ccccn1)Nc1ccc(Cl)cc1Cl	0	1	7	3	1	.	.
CCN(Cc1ccncc1)C(=O)c1cc(COc2ccc(C)c(C)c2)on1	-1	-2	0	-4	1	.	.
O=C(c1ccccc1)c1cc2cc(Cl)ccc2[nH]1	1	3	5	1	2	.	.
CCOCC(=O)NC1CCc2cc(OC(=O)COCC)c(OC)c(OC)c2-c2ccc(SC)c(=O)cc21 (centres undefined)	-1	1	-4	4.5*	1	17*	-6
Cc1cc(C(=O)COC(=O)c2ccc(O)cc2O)c(C)n1C(C)C	0	4	12*	7.3*	2	9.8*	5.0*
